# Source: publication PMC11062922 (Nature Chemical Biology, 2023)
# Like-named read-outs stand apart in the source and are kept apart here.
# What was measured:
# Set-up in all cases: species or system human, MV4-11 + K-562 + COLO205 + SK-N-BE2 + OVCAR-8
# ACVR1B = conditions: read-out: apparent Kd, n = 1
# ADCK1 = conditions: read-out: apparent Kd; compound concentrations:100 nM and 1000 nM (sheet 'Samples'); n = 1
# PIK3CA = conditions: read-out: apparent Kd; compound concentrations:100 nM and 1000 nM (sheet 'Samples'); n = 1
# PIK3CD = conditions: read-out: apparent Kd; compound concentrations:100 nM and 1000 nM (sheet 'Samples'); n = 1
# PKN1 = conditions: read-out: apparent Kd; compound concentrations:100 nM and 1000 nM (sheet 'Samples'); n = 1
# PKN2 = conditions: read-out: apparent Kd; compound concentrations:100 nM and 1000 nM (sheet 'Samples'); n = 1
# RAB5C = conditions: read-out: apparent Kd; compound concentrations:100 nM and 1000 nM (sheet 'Samples'); n = 1
# TTN = conditions: read-out: apparent Kd; compound concentrations:100 nM and 1000 nM (sheet 'Samples'); n = 1
# CSNK1D = conditions: read-out: apparent Kd, compound concentrations: 100 nM and 1000 nM (sheet 'Samples'), n = 1
# NQO1 = conditions: read-out: apparent Kd; compound concentrations: 100 nM and 1000 nM (sheet 'Samples'), CATDS: 9.3669265888158104E-2; n = 1
# PRKD2 = conditions: read-out: apparent Kd, compound concentrations: 100 nM and 1000 nM (sheet 'Samples'), n = 1
# PRKD3 = conditions: read-out: apparent Kd; compound concentrations: 100 nM and 1000 nM (sheet 'Samples'), CATDS: 9.3266966311560201E-2; n = 1
# RIPK2 = conditions: read-out: apparent Kd, compound concentrations: 100 nM and 1000 nM (sheet 'Samples'), n = 1
# TGFBR1 = conditions: read-out: apparent Kd, compound concentrations: 100 nM and 1000 nM (sheet 'Samples'), n = 1
# TGFBR2 = conditions: read-out: apparent Kd, compound concentrations: 100 nM and 1000 nM (sheet 'Samples'), n = 1
# ACVR1 = conditions: read-out: apparent Kd; compound concentrations: 100 nM and 1000 nM (sheet 'Samples'), CATDS: 1.9559764953072701E-2; n = 1
# ACVR2B = conditions: read-out: apparent Kd; compound concentrations: 100 nM and 1000 nM (sheet 'Samples'), CATDS: 2.6273503134627601E-2; n = 1
# BCR = conditions: read-out: apparent Kd; compound concentrations: 100 nM and 1000 nM (sheet 'Samples'), CATDS: 2.1537689296735201E-2; n = 1
# BMPR1B = conditions: read-out: apparent Kd; compound concentrations: 100 nM and 1000 nM (sheet 'Samples'), CATDS: 2.4616373356857599E-2; n = 1
# BRAF = conditions: read-out: apparent Kd; compound concentrations: 100 nM and 1000 nM (sheet 'Samples'), CATDS: 1.9586867815954801E-2; n = 1
# BUB1 = conditions: read-out: apparent Kd; compound concentrations: 100 nM and 1000 nM (sheet 'Samples'), CATDS: 2.2537896529622702E-2; n = 1
# CIT = conditions: read-out: apparent Kd; compound concentrations: 100 nM and 1000 nM (sheet 'Samples'), CATDS: 2.75730146177765E-2; n = 1
# CSNK1A1 = conditions: read-out: apparent Kd; compound concentrations: 100 nM and 1000 nM (sheet 'Samples'), CATDS: 2.3707563911338599E-2; n = 1
# CSNK1E = conditions: read-out: apparent Kd; compound concentrations: 100 nM and 1000 nM (sheet 'Samples'), CATDS: 3.2440470018423401E-2; n = 1
# EPHA1 = conditions: read-out: apparent Kd; compound concentrations: 100 nM and 1000 nM (sheet 'Samples'), CATDS: 3.1864310867846697E-2; n = 1
# FRK = conditions: read-out: apparent Kd; compound concentrations: 100 nM and 1000 nM (sheet 'Samples'), CATDS: 4.4669706945154999E-2; n = 1
# FYN = conditions: read-out: apparent Kd; compound concentrations: 100 nM and 1000 nM (sheet 'Samples'), CATDS: 2.2205933689287499E-2; n = 1
# MAPK14 = conditions: read-out: apparent Kd; compound concentrations: 100 nM and 1000 nM (sheet 'Samples'), CATDS: 3.89835717032921E-2; n = 1
# MAPK9 = conditions: read-out: apparent Kd; compound concentrations: 100 nM and 1000 nM (sheet 'Samples'), CATDS: 1.8300020860960699E-2; n = 1
# MAPKAPK2 = conditions: read-out: apparent Kd; compound concentrations: 100 nM and 1000 nM (sheet 'Samples'), CATDS: 2.4524702318677E-2; n = 1
# PKN3 = conditions: read-out: apparent Kd; compound concentrations: 100 nM and 1000 nM (sheet 'Samples'), CATDS: 0.20654584562915099; n = 1
# PRKCI = conditions: read-out: apparent Kd; compound concentrations: 100 nM and 1000 nM (sheet 'Samples'), CATDS: 3.04574994167322E-2; n = 1
# PTK6 = conditions: read-out: apparent Kd; compound concentrations: 100 nM and 1000 nM (sheet 'Samples'), CATDS: 3.9660106147075401E-2; n = 1
# RET = conditions: read-out: apparent Kd; compound concentrations: 100 nM and 1000 nM (sheet 'Samples'), CATDS: 0.10726511440353401; n = 1
# RIPK3 = conditions: read-out: apparent Kd; compound concentrations: 100 nM and 1000 nM (sheet 'Samples'), CATDS: 5.5820006344930999E-2; n = 1
# RPS6KB1 = conditions: read-out: apparent Kd; compound concentrations: 100 nM and 1000 nM (sheet 'Samples'), CATDS: 1.9963914199749098E-2; n = 1
# SIK2 = conditions: read-out: apparent Kd; compound concentrations: 100 nM and 1000 nM (sheet 'Samples'), CATDS: 2.1322969574131299E-2; n = 1
# SIK3 = conditions: read-out: apparent Kd; compound concentrations: 100 nM and 1000 nM (sheet 'Samples'), CATDS: 2.2436255384138602E-2; n = 1
# SLK = conditions: read-out: apparent Kd; compound concentrations: 100 nM and 1000 nM (sheet 'Samples'), CATDS: 3.1142117408046201E-2; n = 1
# STK10 = conditions: read-out: apparent Kd; compound concentrations: 100 nM and 1000 nM (sheet 'Samples'), CATDS: 2.2718990110139101E-2; n = 1
# TNIK = conditions: read-out: apparent Kd; compound concentrations: 100 nM and 1000 nM (sheet 'Samples'), CATDS: 1.9385936597074001E-2; n = 1
smiles,measurement,setting,value
Cl.Cl.c1ccc(-c2cc3ccncc3cc2OC2CCNCC2)cc1.c1ccc(-c2cc3ccncc3cc2OC2CCNCC2)cc1 [GSK1122999D],potency estimated from few doses,ACVR1B; compound concentrations:100 nM and 1000 nM (sheet 'Samples'),1.16 µM
same,potency estimated from few doses,ADCK1,1.28 µM
same,potency estimated from few doses,PIK3CA,0.287 µM
same,potency estimated from few doses,PIK3CD,0.179 µM
same,potency estimated from few doses,PKN1,2.03 µM
same,potency estimated from few doses,PKN2,2.04 µM
same,potency estimated from few doses,RAB5C,1.19 µM
same,potency estimated from few doses,TTN,0.886 µM
Nc1nc(-c2ccccn2)c(-c2ccc3ncccc3n2)s1 [GW693481X],potency estimated from few doses,"ACVR1B; compound concentrations: 100 nM and 1000 nM (sheet 'Samples'), CATDS: 0.44423819438106199",0.0189 µM
same,potency estimated from few doses,CSNK1D; CATDS: 0.10134290714946401,1.41 µM
same,potency estimated from few doses,NQO1,1.85 µM
same,potency estimated from few doses,PRKD2; CATDS: 9.0452620049035204E-2,2.11 µM
same,potency estimated from few doses,PRKD3,1.88 µM
same,potency estimated from few doses,RIPK2; CATDS: 0.125372096454309,0.727 µM
same,potency estimated from few doses,TGFBR1; CATDS: 0.486387422395817,0.016 µM
same,potency estimated from few doses,TGFBR2; CATDS: 0.106428788110752,1.2 µM
CC(C)(CN)c1nc(-c2ccc(Cl)c(O)c2)c(-c2ccncc2)[nH]1.O=C(O)C(F)(F)F [SB-477794-AAA],potency estimated from few doses,"ACVR1B; compound concentrations: 100 nM and 1000 nM (sheet 'Samples'), CATDS: 5.2307110654739801E-2",0.0554 µM
same,potency estimated from few doses,ACVR1,1.33 µM
same,potency estimated from few doses,ACVR2B,0.388 µM
same,potency estimated from few doses,BCR,0.833 µM
same,potency estimated from few doses,BMPR1B,0.488 µM
same,potency estimated from few doses,BRAF,1.32 µM
same,potency estimated from few doses,BUB1,0.687 µM
same,potency estimated from few doses,CIT,0.33 µM
same,potency estimated from few doses,CSNK1A1,0.562 µM
same,potency estimated from few doses,CSNK1D; CATDS: 4.2810001426460499E-2,0.0925 µM
same,potency estimated from few doses,CSNK1E,0.199 µM
same,potency estimated from few doses,EPHA1,0.21 µM
same,potency estimated from few doses,FRK,0.0828 µM
same,potency estimated from few doses,FYN,0.73 µM
same,potency estimated from few doses,MAPK14,0.119 µM
same,potency estimated from few doses,MAPK9,2 µM
same,potency estimated from few doses,MAPKAPK2,0.495 µM
same,potency estimated from few doses,PKN3,0.00221 µM
same,potency estimated from few doses,PRKCI,0.241 µM
same,potency estimated from few doses,PRKD2; CATDS: 2.0032181023514398E-2,1.17 µM
same,potency estimated from few doses,PTK6,0.113 µM
same,potency estimated from few doses,RET,0.00997 µM
same,potency estimated from few doses,RIPK2; CATDS: 0.143338451264474,0.00513 µM
same,potency estimated from few doses,RIPK3,0.0471 µM
same,potency estimated from few doses,RPS6KB1,1.2 µM
same,potency estimated from few doses,SIK2,0.871 µM
same,potency estimated from few doses,SIK3,0.699 µM
same,potency estimated from few doses,SLK,0.225 µM
same,potency estimated from few doses,STK10,0.665 µM
same,potency estimated from few doses,TGFBR1; CATDS: 5.82262421070339E-2,0.0425 µM
same,potency estimated from few doses,TGFBR2; CATDS: 8.8931452038097006E-2,0.0154 µM
same,potency estimated from few doses,TNIK,1.4 µM
